Structures can show the parent of a compound that is named as a salt.
These molecules were tested on thyroid hormone receptor (endogenous TRα and TRβ). Settings: read-out: Average AC50 (uM) GH3-TRE-Antag, antagonist mode, 1 nM T3, no GH3 cytotoxicity hit.
Design: species or system GH3-TRE-Luc (rat pituitary); GH3-TRE-Luc luciferase reporter, antagonist mode against 1 nM T3, loss of signal, qHTS
Work on `CC(C)CCCCCCCCCCCCCCC(=O)O` [Isooctadecanoic acid] yielded an AC50 of 16.3 µM.
Molecule `O=[N+]([O-])c1c(Cl)c(Cl)c(Cl)c(Cl)c1Cl` [Pentachloronitrobenzene] has an AC50 of over 90 µM.
In the case of `Cc1cccc(Nc2ccccc2)c1` [3-Methyl-N-phenylaniline], the AC50 is reported as 45 µM.
Work on `C=CCCCCCCCCC(=O)O` [10-Undecenoic acid] yielded an AC50 of 43.6 µM.
In the case of `CC1(C)[C@H](C=C(Cl)Cl)[C@H]1C(=O)O[C@H](C#N)c1cccc(Oc2ccccc2)c1` [Cypermethrin], the AC50 is reported as over 50 µM.
`O=C(O)c1cccc(-c2noc(-c3ccccc3F)n2)c1` [Ataluren] was tested, and the AC50 was 10.8 µM.
For `O=C1c2ccccc2C(=O)N1CCc1noc(-c2ccc(CN3CCCCCC3)s2)n1` [PharmaGSID_48172], the AC50 was 75.2 µM.
Molecule `C[C@]12CCC(=O)C=C1C=C[C@@H]1[C@@H]2CC[C@@]2(C)[C@H]1CC[C@@]21CCC(=O)O1` [Canrenone] has an AC50 of 34.1 µM.
For `OCCN1CCNCC1` [1-Piperazineethanol], the AC50 was 74.1 µM.
For `C#C[C@]1(O)CC[C@H]2[C@@H]3CCc4cc(OC)ccc4[C@H]3CC[C@@]21C` [Mestranol], the AC50 was 21.8 µM.
`COC1=CC(=O)O[C@@H](/C=C/c2ccc3c(c2)OCO3)C1` [Methysticin] gave an AC50 of 0.0476 µM.
Molecule `COc1cccc(N(C)C(=S)Oc2ccc3c(c2)CCCC3)n1` [Liranaftate] has an AC50 of 39.9 µM.
For `O=C(O)c1ccccc1Nc1cccc(C(F)(F)F)c1` [Flufenamic acid], the AC50 was 29.6 µM.
With `CC(C)=CC1C(C(=O)OC(C#N)c2cccc(Oc3ccccc3)c2)C1(C)C` (stereo not drawn) [Cyphenothrin] the AC50 was 79.9 µM.
For `CCCCCCCCCCCCCCCCCCCCCC(=O)Nc1ccn([C@@H]2O[C@H](CO)[C@@H](O)[C@@H]2O)c(=O)n1` [Enocitabine], the AC50 was 17.3 µM.
Work on `c1ccc2c(c1)[nH]c1cnccc12` [Norharman] yielded an AC50 of 45.1 µM.
With `CC1=CC(C)(C)Nc2ccccc21` [1,2-Dihydro-2,2,4-trimethylquinoline, polymer] the AC50 was 28 µM.
`Cc1ccccc1C(=O)Nc1cccc(OC(C)C)c1` [Mepronil] was tested, and the AC50 was 48.2 µM.
`COC(=O)c1c(Cl)c(Cl)c(C(=O)OC)c(Cl)c1Cl` [Chlorthal-dimethyl] showed an AC50 of 72.5 µM.
`CCN(CC)C(=O)N[C@H]1C[C@@H]2c3cccc4[nH]cc(c34)C[C@H]2N(C)C1` [Terguride] was tested, and the AC50 was 22.1 µM.
Work on `CCCCCCCCCCCCCCNCCO` [Myralact] yielded an AC50 of 22.8 µM.
`CN1[C@@H](CC(=O)c2ccccc2)CCC[C@H]1C[C@H](O)c1ccccc1` [Lobeline] gave an AC50 of 29.3 µM.
Work on `O=C1OC2(c3ccc(O)cc3Oc3cc(O)ccc32)c2ccccc21` [Fluorescein] yielded an AC50 of over 50 µM.
Molecule `Cc1oc(=O)oc1CN1CCN(c2cc3c(cc2F)c(=O)c(C(=O)O)c2n3C(C)S2)CC1` (stereo not drawn) [Prulifloxacin] has an AC50 of over 50 µM.
`CCN(CC)CCNC(=O)c1cc(Br)c(N)cc1OC` [Bromopride] showed an AC50 of 38.6 µM.
In the case of `O=C(Nc1ccc(Cl)c(Cl)c1)C1CC1` [Cypromid], the AC50 is reported as 45.8 µM.
In the case of `COc1ccc(/C=C/C(=O)Nc2ccccc2C(=O)O)cc1OC` [Tranilast], the AC50 is reported as 12.3 µM.
`COc1cc2c(cc1N)oc1ccccc12` [2-Methoxy-3-aminodibenzofuran] showed an AC50 of 84.6 µM.
`Cc1cccc(Nc2ccccc2C(=O)O)c1C` [Mefenamic acid] gave an AC50 of 27.4 µM.
`C[C@H](CN1CCCC1)C(=O)c1ccc(C(F)(F)F)cc1` [Lanperisone hydrochloride] was tested, and the AC50 was 31.4 µM.
Molecule `COc1ccc(C(CN(C)C)C2(O)CCCCC2)cc1` (stereo not drawn) [Venlafaxine hydrochloride] has an AC50 of 71 µM.
Work on `C(COCC1CO1)OCC1CO1` (stereo not drawn) [Ethylene glycol diglycidyl ether] yielded an AC50 of 38 µM.
`Cc1cc(C(C)(C)C)c(O)c(C)c1Cn1c(=O)n(Cc2c(C)cc(C(C)(C)C)c(O)c2C)c(=O)n(Cc2c(C)cc(C(C)(C)C)c(O)c2C)c1=O` [Cyanox CY 1790] showed an AC50 of 66.5 µM.
With `NC(=O)N(O)[C@@H]1COc2cc(OCc3ccccc3)ccc21` [SB202235] the AC50 was 85 µM.
`c1ccc(C2(c3ccccc3)CC2C2=NCCN2)cc1` (stereo not drawn) [Cifenline succinate] was tested, and the AC50 was 35.8 µM.
With `CC(=O)Oc1ccc(C2(c3ccc(OC(C)=O)cc3)Oc3ccccc3NC2=O)cc1` [Bisoxatin acetate] the AC50 was 3.76 µM.
`CCCCCC/C=C\CCCCCCCC(=O)O` [(Z)-Hexadec-9-enoic acid] was tested, and the AC50 was 44.5 µM.
Molecule `Cl[C@H]1[C@H](Cl)[C@@H](Cl)[C@@H](Cl)[C@H](Cl)[C@H]1Cl` [Lindane] has an AC50 of 81.2 µM.
`CCCCCCCCCCCCCCC[C@H](O)[C@@H](N)CO` [Safingol] showed an AC50 of 27.1 µM.

From paper PMC6792352, “Limited Chemical Structural Diversity Found to Modulate Thyroid Hormone Receptor in the Tox21 Chemical Library” (Environmental Health Perspectives, 2019)
